Compounds with a hit are over-represented: about 0.99% of the library has one in this group of screens.
AmpC inh detg: inhibitors of E. coli AmpC beta-lactamase with detergent; 370,000 compounds, 0.041% hits; AmpC hydrolysis of nitrocefin, absorbance 480 nm, 0.01% Triton; P00811; Potency, µM (titrated, usually from 114 µM), hits mostly inhibitors; also: nearly all actives have a fitted effect of over 25% in size
Target sequence (P00811 whole entry, looked up): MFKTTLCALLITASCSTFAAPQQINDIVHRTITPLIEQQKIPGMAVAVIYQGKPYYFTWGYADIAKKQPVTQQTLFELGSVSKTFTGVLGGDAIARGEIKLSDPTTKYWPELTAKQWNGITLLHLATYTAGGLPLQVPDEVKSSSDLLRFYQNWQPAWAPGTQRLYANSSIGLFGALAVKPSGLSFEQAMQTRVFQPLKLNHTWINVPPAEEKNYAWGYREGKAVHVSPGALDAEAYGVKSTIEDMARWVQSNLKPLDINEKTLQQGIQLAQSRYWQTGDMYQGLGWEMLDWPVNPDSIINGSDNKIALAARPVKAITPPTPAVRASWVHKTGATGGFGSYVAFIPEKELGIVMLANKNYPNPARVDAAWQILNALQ
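AmpC (5.3 nM in the dispensed reagent) in 20 mM phosphate pH 7.0 with 0.01% (detergent screen) or 0.0001% Triton X-100 was preincubated with compounds for 15 min at room temperature. Nitrocefin was then added from an 800 uM solution, and hydrolysis was followed at 480 nm.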
NS1 inh: inhibitors of influenza NS1 protein function. AID 2326. 270,000 compounds, 0.4% hits. Potency, µM (doses to about 46.1 µM); calls by dose curve; also: actives are rising curves; nearly all actives have a fitted effect of over 50% in size
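Recovery from NS1-induced slow growth read by OD600 in budding yeast switched to galactose assay medium (pH 6.0, -URA) at 1:100 dilution. Compound 23 nl per well; the matching strain lacking NS1 serves as control.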
SARS PLP yeast: inhibitors of SARS-CoV papain-like protease in yeast. Potency, µM (doses to about 32.9 µM), usual class: activators. 330,000 compounds, 0.19% hits. AID 485353. S. cerevisiae expressing SARS-CoV PLpro, growth rescue; calls by dose curve; also: nearly all actives have a fitted effect of over 55% in size
AmpC no deterg: AmpC beta-lactamase inhibition without detergent; P00811; AmpC nitrocefin hydrolysis, absorbance 480 nm, 0.0001% Triton; Potency, µM (titrated, usually from 57.1 µM), usual class: inhibitors; 330,000 compounds, 0.52% hits; also: nearly all actives have a fitted effect of over 20% in size
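AmpC (5.3 nM in the dispensed reagent) in 20 mM phosphate pH 7.0 with 0.01% (detergent screen) or 0.0001% Triton X-100 was preincubated with compounds for 15 min at room temperature. Nitrocefin was then added from an 800 uM solution, and hydrolysis was followed at 480 nm.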
AMA1-RON2 inh: inhibitors of Plasmodium falciparum AMA1-RON2 interaction; AlphaScreen AMA1-biotinylated RON2 peptide binding; Potency, µM (top dose mostly 58.2 µM), actives largely listed as inhibitors; 360,000 compounds, 0.2% hits; also: nearly all actives have a fitted effect of over 45% in size
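AMA1 (3D7) with his tag at 25 nM final met compounds first, then biotinylated RON2 peptide at 25 nM; detection used donor plus acceptor beads, 10 µg/mL apiece, read by AlphaScreen after 30 min at room temperature.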
Each line names hits and unclear results; the compound was inactive in the other large screens. Unless noted, calls follow the shape of the dose curve; as a rule, active = well fitted curve in the direction sought with a large enough effect; inconclusive = small, poorly fitted or top-dose-only effect, or another doubt; inactive = no such curve, though single readings can be large; an effect the other way counts as inactive or inconclusive.

S=c1[nH]cnc2scc(-c3ccc(Cl)cc3)c12	AmpC no deterg 8.91µM
COCCCNC(=O)c1c(N)n(/N=C/c2cccnc2)c2nc3ccccc3nc12	AmpC inh detg inconclusive
COc1cccc2sc(N(Cc3cccnc3)C(=O)c3ccc4c(c3)OCCO4)nc12	none (no result: NS1 inh, SARS PLP yeast, AmpC no deterg, AMA1-RON2 inh)
Cc1ccc(-c2nnc3c(C(F)(F)F)nc4ccccc4n23)cc1	AmpC inh detg inconclusive, AmpC no deterg 0.141µM
COCCn1c(Sc2nc(C)cs2)nc2c1c(=O)[nH]c(=O)n2C	AmpC no deterg 0.159µM
CCOC(=O)c1c(NC(=O)CSc2nnc(-c3c[nH]c4ccccc34)n2C)sc2c1CCCC2	AmpC no deterg 3.55µM
Cc1ccc(NC(=O)CCC(=O)N2Cc3ccccc3Oc3ncccc32)cc1F	none (no result: NS1 inh, SARS PLP yeast, AmpC no deterg, AMA1-RON2 inh)
COc1cccc(N2CC(NC(=O)C3CC3)CC2=O)c1 (stereo not given)	none (no result: NS1 inh, SARS PLP yeast, AmpC no deterg, AMA1-RON2 inh)
CCOC(=O)N1CCN(C(=O)CS(=O)(=O)c2cn(Cc3ccccc3Cl)c3ccccc23)CC1	AmpC inh detg inconclusive, AmpC no deterg 3.98µM
O=C1N[C@H](Cc2ccccc2)CO1	AmpC inh detg inconclusive (no result: NS1 inh)
O=C(CSc1nnnn1Cc1ccccc1)c1ccccc1	none
CCNC(=S)N1CCC(C(O)(c2ccccc2)c2ccccc2)CC1	none
Cc1cc(C)c2nc(SCC(=O)N3CC(=O)Nc4ccccc43)c(C#N)cc2c1	AmpC no deterg 3.55µM
CC1=NN(c2ccccc2)C(=O)C1c1ccccc1 (stereo not given)	SARS PLP yeast 14.1µM
Cc1csc2nc(COC(=O)c3ccccc3NC(=O)c3ccc(C(C)(C)C)cc3)cc(=O)n12	none (no result: NS1 inh, SARS PLP yeast, AmpC no deterg, AMA1-RON2 inh)
O=C(COC(=O)c1c2c(nc3ccccc13)/C(=C/c1ccco1)CC2)NC1CCCC1	AmpC no deterg 17.8µM
O=C1C(O)=CC(=C(c2ccccc2)c2ccccc2)c2ccccc21	AMA1-RON2 inh 10µM (no result: AmpC inh detg, NS1 inh, SARS PLP yeast, AmpC no deterg)
CCC(=O)NC(/C=C/c1ccccc1)c1cc([N+](=O)[O-])c2cccnc2c1O (stereo not given)	SARS PLP yeast 2.24µM (no result: AMA1-RON2 inh)
Cc1ccc(C)c(NC(=O)c2nnn(Cc3ccc(F)cc3Cl)c2N)c1	none (no result: NS1 inh, SARS PLP yeast, AmpC no deterg, AMA1-RON2 inh)
CCOc1ccc(/C=N/NC(=O)c2c(C)n(C)c3ccc(OC)cc23)cc1	AmpC no deterg 31.6µM
Cn1cc(S(=O)(=O)N2CCN(c3ccccc3)CC2)c(=O)n(C)c1=O	AmpC no deterg 39.8µM
Cc1c(C(=O)N2CCN(Cc3ccc4c(c3)OCO4)CC2)sc2ncnc(N3CCN(c4ccccc4F)CC3)c12	none
Cn1c(=O)c2c(nc(C(=N)SCC(=O)O)n2C)n(C)c1=O	NS1 inh 7.94µM (no result: AmpC inh detg, SARS PLP yeast, AmpC no deterg, AMA1-RON2 inh)
Cc1cc(C)c2nc(SCC(=O)Nc3ccccc3N3CCOCC3)c(C#N)cc2c1	none (no result: AmpC inh detg, NS1 inh, SARS PLP yeast, AmpC no deterg)
NC(=O)c1c(NC(=O)CSc2nnc(-c3ccco3)n2-c2ccccc2)sc2c1CCC2	NS1 inh 1.41µM
Cn1ccc2c(N3CCCCCCC3)cc3c(c21)C1CCC3O1 (stereo not given)	AMA1-RON2 inh 25.1µM (no result: AmpC inh detg, NS1 inh, SARS PLP yeast, AmpC no deterg)
Cc1ccccc1CC(=O)NCCN1CCCCC1	none
COc1ccc(-c2nc(Cn3c(=O)cc(-c4ccccc4)c4c(C)nn(C)c43)c(C)o2)cc1OC	none (no result: NS1 inh, SARS PLP yeast, AmpC no deterg, AMA1-RON2 inh)
COc1cc2nc(/C=C/c3ccc(N(C)C)cc3)sc2cc1SC	NS1 inh inconclusive, AMA1-RON2 inh 17.8µM
CCN(CC)Cc1cc(O)c(CN(CC)CC)cc1O	AMA1-RON2 inh 7.94µM
Cc1nc(N2CCCC2)ncc1C(=O)Nc1ccccc1	none (no result: NS1 inh, SARS PLP yeast, AmpC no deterg, AMA1-RON2 inh)
CCOc1cc(/C=N/NC(=O)c2ccc(-c3csc(Nc4ccc(C)cc4)n3)cc2)ccc1OCC(=O)O	AmpC no deterg 1.41µM (no result: NS1 inh)
O=C(O)COc1ccc(/C=N/NC(=O)c2ccc(-c3csc(Nc4ccc(Cl)cc4)n3)cc2)cc1	AmpC inh detg inconclusive
CC1NC2(C(=O)N(Cc3ccccc3)c3ccccc32)C2C(=O)N(c3ccccc3)C(=O)C12 (stereo not given)	AmpC inh detg inconclusive, AmpC no deterg 11.2µM
CC(=O)Nc1cccc(NC(=O)Cn2cnc3c2c(=O)n(C)c(=O)n3C)c1	none (no result: NS1 inh, SARS PLP yeast, AmpC no deterg, AMA1-RON2 inh)
CCc1c(C(=O)N/N=C/c2cn[nH]c2-c2ccc(F)cc2)csc1C	AmpC inh detg inconclusive, AmpC no deterg 15.8µM

Screens as filed in PubChem.
